Assay outcomes from PubChem BioAssay.
Compounds with a hit are over-represented: about 6.2% of the library has one in this group of screens.
AHR act: AHR activators, primary screen, cell-based, luminescence, luciferase reporter, human. Aryl hydrocarbon receptor (Homo sapiens), P35869. AHR-responsive luciferase reporter cells. activation, % at 5 µM. actives 2.5% (n = 320,000). AID 2796, 2010; in the data active = activation above about 47%;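 note: 0% = vehicle wells and 100% = reference agonist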
AI-2 QS mod: Vibrio harveyi AI-2 quorum sensing modulators, primary screen, JMH597 strain, luminescence/OD600 ratio. Vibrio harveyi JMH597 AI-2 luminescence/OD600 ratio, 9 h; hits give low values; strain lacks LuxN and CqsS sensors; 0 = neutral-control median. activity change, % at 7.5 µM. actives 0.4% (n = 300,000); in the data active = activity change below about -75%, passing the limit was not always enough;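 note: luminescence divided by OD600 gain over 9 h not by final OD600 alone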
SUMO Mot1 rescue: yeast Mot1-301 growth rescue at high temperature, primary screen, SUMOylation pathway inhibitor project, S. cerevisiae, ATP luminescence, 38.5C. growth rescue, % at 18.8 µM. AID 2716, 2010. S. cerevisiae Mot1-301 growth rescue; percent above DMSO median, 100 means doubled. actives 1% (n = 320,000);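 active = every valid replicate shows activation above 250% relative to neutral control wells; inactive = the rest, any valid replicate at or below 250%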;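 note: OY570 slx delta 5 strain wells were the positive control but not used for scaling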
NR3A LBD binder: binders of NR3A ligand-binding domain, primary screen, biophysical, differential scanning fluorimetry, uHTS. Glutamate receptor ionotropic, NMDA 3A (GRIN3A) ligand-binding domain. Tm shift relative to glycine control, % at 25 µM. actives 2.5% (n = 340,000). AID 1259313, 2017. NR3A LBD differential scanning fluorimetry, Tm shift; 0% = protein alone, 100% = glycine-bound protein;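 active = melting temperature shift of at least 10% of the positive control shift, at one fixed dose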
NTR1 agonist: agonists of human NTR1, primary screen, imaging, U2OS cells, beta-arrestin-GFP, high content; Neurotensin receptor type 1 (Homo sapiens), P30989; NTR1-U2OS beta-arrestin-GFP spot imaging, agonist mode; actives 0.17% (n = 330,000); activation, % at 20 µM;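 active = activation at or above 40% of the spot to cytoplasm intensity ratio, with at least 20 cells analyzed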;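 note: 0% = DMSO without peptide and 100% = 100 nM NTR1 peptide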
Target sequence (P30989 whole entry, looked up): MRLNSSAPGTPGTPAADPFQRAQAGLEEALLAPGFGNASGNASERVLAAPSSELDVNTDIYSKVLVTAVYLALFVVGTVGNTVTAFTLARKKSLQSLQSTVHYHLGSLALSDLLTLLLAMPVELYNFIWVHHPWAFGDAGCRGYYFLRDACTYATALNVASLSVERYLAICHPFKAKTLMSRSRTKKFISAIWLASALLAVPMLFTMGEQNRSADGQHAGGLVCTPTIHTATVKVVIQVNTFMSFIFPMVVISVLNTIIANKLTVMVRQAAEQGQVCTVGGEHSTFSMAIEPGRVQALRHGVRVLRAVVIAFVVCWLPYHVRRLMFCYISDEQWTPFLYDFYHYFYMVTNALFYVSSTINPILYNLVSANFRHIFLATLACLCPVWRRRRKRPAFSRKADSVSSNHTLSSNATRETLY
Cardio protect: cardioprotection against H2O2-induced cell death, primary screen, uHTS, H9c2 cells, ATPLite luminescence | actives 0.63% (n = 360,000) | H9c2 cardiomyocytes, H2O2 injury protection, 2 h | protection from H2O2 cell death, % at 20 µM;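 active = compounds giving at least 50% protection of heart cells from peroxide-induced death in the single-dose screen, raw or plate-pattern-corrected value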;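 note: 0% = DMSO wells with peroxide and 100% = DMSO wells without peroxide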
* hit, by the source's call; . = no result shown.

SMILES	AHR act	AI-2 QS mod	SUMO Mot1 rescue	NR3A LBD binder	NTR1 agonist	Cardio protect
O=C(Nc1ccccn1)c1ccco1	2	3	-9	-3	-1	11
S=C(N/N=C/c1ccc(Cl)c(Cl)c1)Nc1ccccc1Cl	41	28	-2	38*	1	-10
N=C(N)c1ccc(Cl)cc1	52*	0	107	-1	0	-8
COc1ccc(C(=O)CC(C(=O)O)c2ccc(OC)c(OC)c2)cc1OC (stereo unspecified)	.	.	.	.	.	9
CC(OC(=O)Cc1n[nH]c(=O)c2ccccc12)C(=O)Nc1cc(Cl)cc(Cl)c1 (stereo unspecified)	5	-10	43	3	2	56*
Cc1noc(C)c1COC(=O)CCc1nc2ccccc2c(=O)[nH]1	4	5	541	21*	0	41
COc1ccc2oc(C(=O)OCC(=O)Nc3ccc(C)c(S(=O)(=O)N4CCOCC4)c3)c(C)c2c1	.	.	.	.	.	3
c1ccc(SCCOCCn2cncn2)cc1	6	-9	5	-1	1	-2
COc1ccc(Cl)cc1N1C(=O)CC(N2CCN(S(=O)(=O)c3ccccc3F)CC2)C1=O (stereo unspecified)	-1	.	8	1	1	-4
c1cn2c(NC3CCCCC3)c(-c3ccc(SC4CCCCC4)cc3)nc2cn1	1	0	23	-9	13	-14
CCOc1ccc(NC(=O)CCc2c(C)nn(-c3ccc(N4CCCCC4)nn3)c2C)cc1	5	6	-17	14*	1	-5
c1ccc2c(-c3nc(C4CCCCC4)no3)cc(-c3ccncc3)nc2c1	2	19	-7	15*	19	-22
CCCCc1cc(=O)oc2cc(C)cc(OCC(=O)NCc3ccncc3)c12	56*	34	10	-3	0	11
Cc1ccc(C)c(S(=O)(=O)N2CCN(C(=O)c3cccn3C)CC2)c1	3	6	.	1	0	0
COc1ccc2c(C)cc(=O)[nH]c2c1	-2	5	8	-2	1	-2
COc1cccc(NC(=O)N2CCCC2C(=O)NC2CCCC2)c1 (stereo unspecified)	1	18	5	-2	-1	1
CCn1ncc(Br)c1C(=O)Nc1ccccc1OC	49*	18	234	1	2	-3
COc1ccc2oc3c(ccc[n+]3C)c(=O)c2c1	.	.	.	.	.	3
Cc1cccc(NC(=O)c2cc(Cl)nc3ccccc23)c1	62*	31	-14	0	-2	0
CC(Cc1n[nH]c(=S)n1N)c1ccccc1 (stereo unspecified)	3	-3	-22	-2	1	2
COc1ccc(CNc2nc3ccccc3n2C)c(OC)c1	26	11	-6	1	1	-6
CCOC(=O)CCn1nc(-c2ccc(Cl)cc2)cc1N	5	9	-25	10*	-1	-13
CSc1nc2ccc3nc(NC(=O)c4cccs4)sc3c2s1	13	36	24	28*	0	-4
O=C(Nc1ccc(Cl)cc1C(=O)Nc1ccccn1)c1ccco1	64*	-8	-8	1	0	45
CCCSc1nsc(NC(=O)C(c2ccccc2)c2ccccc2)n1	1	15	3	18*	20	-36
SMILES	AHR act	AI-2 QS mod	SUMO Mot1 rescue	NR3A LBD binder	NTR1 agonist	Cardio protect
Cc1c([N+](=O)[O-])cc(C(=O)Nc2ccc3ncccc3c2)cc1[N+](=O)[O-]	27	15	-10	2	0	8
Cc1ccc([C@H]2C[C@H](O)[C@@H](n3cc(C4CC4)nn3)CN2C(=O)c2cccs2)cc1	.	.	.	.	.	-14
Cc1nn(Cc2ccc(F)cc2)c2sc(C(=O)Nc3ccccc3N3CCOCC3)cc12	5	24	-4	3	9	13
CC(=O)c1c(C)n(-c2cccc(Cl)c2)c2ccc(O)cc12	9	4	-8	-1	3	62*
Cc1ccccc1NC(=O)Cn1nnc(C(=O)NCc2ccco2)c1N	7	36	1	-1	-1	-9
CCOC(=O)c1c(-c2ccc(C)o2)csc1NC(=S)NC(=O)c1cccs1	27	5	-12	18*	21	-14
NS(=O)(=O)c1ccc(N/N=C/c2ccccc2Br)cc1	20	20	0	14*	1	9
O=C(CNc1cccc(C(F)(F)F)c1)N/N=C/C1CCCCC1	4	7	201	-18	3	-10
O=C(CCCn1c(=O)[nH]c2ccsc2c1=O)Nc1ccc(F)cc1	0	15	-5	2	1	1
CCOc1ccc(NC(=O)CSc2nnnn2-c2ccc(C(N)=O)cc2)cc1	-1	35	264*	0	1	-3
CC(C)(C)C(=O)NCc1ccc(C(=O)CSc2nnc(-c3ccncc3)n2C2CC2)s1	.	.	.	0	2	1
OC[C@@H]1CN(CCN2CCOCC2)C[C@H](n2cnc3c(NC4CCCC4)ncnc32)O1	.	.	.	.	.	3
O=C(c1cc(-c2ccncc2)nc2ccc(Br)cc12)N1CCN(Cc2ccc3c(c2)OCO3)CC1	6	-4	2	-3	11	66*
